Data on 40 molecules can be found in ChEMBL document CHEMBL1157539, “Thousands of chemical starting points for antimalarial lead identification” (Nature, 2010).

Structures are written as SMILES.

In general, Inhibition refers to how much of the control response was suppressed. High values mean a response far below the control, low ones a response near the control.

This assay relates to Plasmodium falciparum. Put plainly: GSK_TCMDC: Inhibition of Plasmodium falciparum 3D7 in whole red blood cells, using parasite LDH activity as an index of growth. Test compounds present at 2uM. It counts as functional.
In turn, `Cc1ccc(NC(=O)c2ccc(CN3CCCN(Cc4cccc(O)c4)CC3)cc2)cc1.O=C(O)C(F)(F)F` yielded an Inhibition of 90%.
For `CN(C)CCn1cc(C(=O)c2cc(Cl)ccc2O)cc1-c1nc2ccccc2c(=O)[nH]1` the value was 99%; for `COc1ccc2ncc(F)c(CCN3CCC(NCc4ccc5c(c4)CCO5)CC3)c2n1.Cl`, 100%.
For the molecule `O=C(O)C(=O)O.Oc1c(CN2CCC(Cc3ccccc3)CC2)cc(Cl)c2cccnc12`, the Inhibition stood at 96%.
For `CCCCCN1CCCCC(NS(=O)(=O)c2ccc(C(=O)Nc3cccc(C(F)(F)F)c3)cc2)C1.O=C(O)C(F)(F)F` (stereo not given) the value was 93%; for `O=C(Cn1c(SCc2cccc(F)c2F)cc(=O)c2ccccc21)N(CCc1c[nH]cn1)Cc1ccc(-c2ccc(C(F)(F)F)cc2)cc1`, 100%.
As to `CCCCCCN1CCC(CNCc2cccc([N+](=O)[O-])c2)CC1.O=C(O)C(F)(F)F`, the Inhibition was 95%.
With `O=C(CSc1cccc[n+]1[O-])c1ccc(Cc2ncc(C(F)(F)F)cc2Cl)s1` the figure was 99%; with `CCN1CCN(c2cc(C)c3cc(NC(=O)c4cccc(Cl)c4)ccc3n2)CC1`, 100%.
With `COc1ccc(CN(C)CC(O)COc2ccc(NC(=O)c3cccc4c(=O)c5cccc(OC)c5[nH]c34)cc2)cc1OC` (stereo not given) the figure was 93%.
For `Cc1cc(=NN=Cc2ccccc2)c2cc(C(F)(F)F)ccc2[nH]1` the value was 100%; for `COc1ccccc1N=C1SC(=Cc2cn(CC(=O)N3CCCc4ccccc43)c3ccccc23)C(=O)N1C1CCCCC1`, 100%.
`COc1ccc(-n2cc(CNCCCn3ccnc3)c(-c3cccc(F)c3)n2)cc1` yielded an Inhibition of 98%.
The molecule `O=C(N[C@@H](Cc1ccccc1)C(=O)NC1CCCCC1)c1ccc(O)c(-c2cccc(C(F)(F)F)c2)c1` came in with an Inhibition of 96%.
For `CCOC(=O)NCCSC(C)(C)[C@H](NC(=O)[C@H](Cc1cc2ccccc2s1)[C@H](CC)N(O)C=O)C(=O)Nc1nccs1` the value was 98%.
For `Nc1nc(N)c2nc(C3CC=CCC3)c(N)nc2n1` (stereo not given) the value was 95%; for `CC(=O)N1CCN(c2ccc(NC(=O)c3oc(-c4ccccc4)nc3C(F)(F)F)cn2)CC1`, 92%.
For `COc1ccc(CN2CCC(Oc3cccc(NC(=O)c4ccc(C(F)(F)F)cc4)c3)CC2)cc1.O=C(O)C(F)(F)F` the value was 95%.
Molecule `O=C(NC1CCN(Cc2ccsc2)CC1)c1ccc(-c2cccc(C(F)(F)F)c2)s1.O=C(O)C(F)(F)F` had an Inhibition of 88%.
For `O=C(O)C(F)(F)F.O=S(=O)(NCCN1CCCC1)c1ccc(-c2cccc(CNCc3ccc(F)cc3)c2)cc1F` the value was 97%; for `CC(C)C[C@H](NC(=O)c1ccc(F)cc1)C(=O)N[C@H](/C=N/NC(=O)c1ccccc1)CCc1ccccc1`, 92%; for `COc1ccc2nccc(N/N=C/c3cccc([N+](=O)[O-])c3)c2c1`, 100%.
`COc1ccc2ncc(C#N)c(CCN3CCC(NCc4ccc5c(c4)NC(=O)CO5)CC3)c2c1.Cl` had an Inhibition of 99%.
With `CCC(C)(C)c1ccc(OCC(O)CN2CCCCC2)c(C(C)(C)CC)c1` (stereo not given) the figure was 91%; with `CCC1CCCCN1S(=O)(=O)c1ccc(NC(=O)c2cc(C)on2)cc1` (stereo not given), 86%.
For `Cc1ccc2nc(C)cc(N/N=C/c3ccc([N+](=O)[O-])cc3)c2c1` the value was 100%; for `C(=Cc1nc2ccccc2s1)c1ccc2c(c1)OCCO2.Cl`, 98%; for `CN1CCN(C(C(=O)NCc2cc(Cl)cc(Cl)c2)c2ccc(Nc3cccc(C(F)(F)F)c3)cc2)CC1` (stereo not given), 85%.
For `O=C(O)C(F)(F)F.O=C1CCCN1CCCNCc1ccc(-c2ccc(-c3nc4cc(C(F)(F)F)ccc4[nH]3)cc2)cc1` the value was 100%.
In turn, `COc1cc(-c2nnc(SCC(=O)Nc3cc(C)on3)n2C)cc(OC)c1O` returned an Inhibition of 89%.
For `O=C1C[C@@H]([S+]([O-])Cc2nccs2)N1CCOCCCCCCc1ccc(Cl)cc1` (stereo not given in full) the value was 91%; for `CC(C)(C)c1nn(-c2ccccc2)c2[nH]c(=O)c(CNC3CCCC3)cc12`, 100%; for `O=C(Nc1ccc(Cn2ncc(N3CCCNCC3)c(Cl)c2=O)cc1)Nc1ccc(SC(F)(F)F)cc1.O=C(O)C(F)(F)F`, 93%.
With `FC(F)(F)c1ccc2[nH]c(-c3ccc(-c4cccc(CNCCc5cccnc5)c4)s3)nc2c1.O=C(O)C(F)(F)F` the figure was 100%; with `CCC[C@@H]([C@@H](CC1CCCCC1)C(=O)N[C@H](C(=O)Nc1nccs1)C(C)(C)SCCNC(=O)OCC)N(O)C=O`, 99%.
For `CN1CCN(c2ccnc3ccc(NC(=O)Nc4ccc(Br)cc4)cc23)CC1` the value was 100%.
The molecule `COc1cc2nc(N3CCC(CNC(=O)c4ccc(C(C)=O)cc4)CC3)nc(N)c2cc1OC.O=C(O)C(F)(F)F` registered an Inhibition of 96%.
With `CC(C)NCc1cccc(-c2cccc(NC(=O)c3cccc(C#N)c3)c2)c1.O=C(O)C(F)(F)F` the figure was 99%; with `O=C(Nc1cccc(CN2CCCN(Cc3ccc(F)cc3)CC2)c1)c1ccc(Cl)c(Cl)c1.O=C(O)C(F)(F)F`, 95%.
With `COc1cc(Cn2ccc3c4c(N)nc(N)nc4ccc32)cc(OC)c1OC` the figure was 94%.
